# Measured values reported in paper PMC7862700, “An all-to-all approach to the identification of sequence-specific readers for epigenetic DNA modifications on cytosine”.
# Legend:
# Test in all cases: DAPPL (digital affinity profiling via proximity ligation, sequencing); 10 mM Tris-HCl pH 7.5, 50 mM NaCl, 1 mM DTT, 4% glycerol, room temperature, 30 min; GST-TFs on glutathione beads, 16-mer random dsDNA library, 0.1% formaldehyde crosslink after washing; high values mean tight binding
# FEV = target: T1, FEV (Homo sapiens, UniProt Q99581 1-238); settings: protein: recombinant; tags: N-terminal GST; dsDNA, one strand shown
# T1 sequence: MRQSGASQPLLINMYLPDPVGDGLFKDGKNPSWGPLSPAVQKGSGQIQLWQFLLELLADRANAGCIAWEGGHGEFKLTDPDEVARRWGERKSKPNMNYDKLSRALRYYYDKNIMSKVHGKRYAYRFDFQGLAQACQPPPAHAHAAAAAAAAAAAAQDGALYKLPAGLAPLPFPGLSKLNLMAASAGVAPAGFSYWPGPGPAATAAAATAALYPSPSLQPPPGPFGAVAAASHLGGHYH
# Procedure, shortened: (§1)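 In yeast, human transcription factors were expressed with a GST fusion, then pulled down on glutathione beads and given DNA barcodes. Pooled with a tag-only sample, they were exposed to 200 nmole of a 16-mer random double-stranded DNA library (Tris/NaCl/DTT/glycerol buffer, room temperature, 30 min), washed, crosslinked with 0.1% formaldehyde, proximity-ligated using BsaI/T4 ligase for 1 h at 37 °C, PCR-amplified and read on an Illumina NextSeq500. Each hexamer's frequency of reads for a factor, divided by the matching frequency for the tag-only sample, gives the binding signal.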
# ETV5 = ETV5 (Homo sapiens, UniProt P41161 1-510); settings: protein: recombinant; tags: N-terminal GST; dsDNA, one strand shown
# Sequence of ETV5 (P41161 whole entry): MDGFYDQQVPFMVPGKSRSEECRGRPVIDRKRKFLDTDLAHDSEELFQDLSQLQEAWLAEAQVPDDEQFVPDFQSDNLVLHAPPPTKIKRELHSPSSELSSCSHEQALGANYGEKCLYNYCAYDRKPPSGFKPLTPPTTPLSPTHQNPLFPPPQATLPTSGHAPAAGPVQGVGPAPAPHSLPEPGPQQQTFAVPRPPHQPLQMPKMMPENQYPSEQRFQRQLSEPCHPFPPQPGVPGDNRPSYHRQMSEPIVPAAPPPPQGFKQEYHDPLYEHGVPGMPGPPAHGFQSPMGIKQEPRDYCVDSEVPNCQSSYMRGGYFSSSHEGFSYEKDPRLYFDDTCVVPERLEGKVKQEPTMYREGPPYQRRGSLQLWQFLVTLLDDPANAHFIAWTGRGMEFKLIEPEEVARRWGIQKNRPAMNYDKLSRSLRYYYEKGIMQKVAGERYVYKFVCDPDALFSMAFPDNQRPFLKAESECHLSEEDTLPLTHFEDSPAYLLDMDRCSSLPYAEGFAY
# Procedure, shortened: as §1
# HSF1 = HSF1 (Homo sapiens, UniProt Q00613 1-529); settings: protein: recombinant; tags: N-terminal GST; chain copies: 3; dsDNA, one strand shown
# Sequence of HSF1 (Q00613 whole entry): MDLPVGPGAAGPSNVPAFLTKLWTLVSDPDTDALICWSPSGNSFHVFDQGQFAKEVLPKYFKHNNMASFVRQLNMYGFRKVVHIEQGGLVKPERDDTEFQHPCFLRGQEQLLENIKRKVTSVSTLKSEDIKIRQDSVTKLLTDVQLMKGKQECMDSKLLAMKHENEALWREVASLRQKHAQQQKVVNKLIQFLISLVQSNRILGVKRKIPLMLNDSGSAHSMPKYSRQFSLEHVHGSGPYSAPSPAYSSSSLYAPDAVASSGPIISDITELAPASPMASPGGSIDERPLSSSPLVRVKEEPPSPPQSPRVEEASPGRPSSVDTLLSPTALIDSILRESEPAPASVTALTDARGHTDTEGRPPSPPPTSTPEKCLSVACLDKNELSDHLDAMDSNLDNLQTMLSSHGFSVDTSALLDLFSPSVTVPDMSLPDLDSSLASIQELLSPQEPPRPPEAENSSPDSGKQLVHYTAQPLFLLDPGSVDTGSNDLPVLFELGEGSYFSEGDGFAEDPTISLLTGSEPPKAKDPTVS
# Procedure, shortened: as §1
# SPIC = target: T2, SPIC (Homo sapiens, UniProt Q8N5J4 1-248); settings: protein: recombinant; tags: N-terminal GST; dsDNA, one strand shown
# T2 sequence: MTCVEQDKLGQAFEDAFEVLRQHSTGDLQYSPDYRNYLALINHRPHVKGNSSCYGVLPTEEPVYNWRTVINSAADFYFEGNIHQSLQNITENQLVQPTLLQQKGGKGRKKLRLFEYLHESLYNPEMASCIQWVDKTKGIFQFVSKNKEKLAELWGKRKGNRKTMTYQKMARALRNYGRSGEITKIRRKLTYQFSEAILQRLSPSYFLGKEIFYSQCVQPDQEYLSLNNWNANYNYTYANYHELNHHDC
# Procedure, shortened: as §1
# ELF4 = ELF4 (Homo sapiens, UniProt Q99607 1-663); settings: protein: recombinant; tags: N-terminal GST; dsDNA, one strand shown
# Sequence of ELF4 (Q99607 whole entry): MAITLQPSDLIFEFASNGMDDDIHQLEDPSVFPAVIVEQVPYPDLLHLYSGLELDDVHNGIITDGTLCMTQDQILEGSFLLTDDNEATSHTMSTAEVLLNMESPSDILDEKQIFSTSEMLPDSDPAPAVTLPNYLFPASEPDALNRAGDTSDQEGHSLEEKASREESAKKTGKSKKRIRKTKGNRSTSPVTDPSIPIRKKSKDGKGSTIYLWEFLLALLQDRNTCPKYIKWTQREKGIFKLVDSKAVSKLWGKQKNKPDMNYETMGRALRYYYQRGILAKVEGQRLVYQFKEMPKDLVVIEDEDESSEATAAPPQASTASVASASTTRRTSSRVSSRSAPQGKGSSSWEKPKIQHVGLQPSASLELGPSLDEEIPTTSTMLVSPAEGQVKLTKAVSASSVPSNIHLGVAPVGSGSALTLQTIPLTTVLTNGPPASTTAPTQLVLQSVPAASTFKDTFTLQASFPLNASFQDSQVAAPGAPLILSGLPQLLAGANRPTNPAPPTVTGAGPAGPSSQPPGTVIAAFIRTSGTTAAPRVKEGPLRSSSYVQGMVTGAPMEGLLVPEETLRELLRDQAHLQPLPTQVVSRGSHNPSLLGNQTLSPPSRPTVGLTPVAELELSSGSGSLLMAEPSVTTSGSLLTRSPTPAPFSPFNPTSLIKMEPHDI
# Procedure, shortened: as §1
# ELK4 = target: T3, ELK4 (Homo sapiens, UniProt P28324-2 1-405); settings: protein: recombinant; tags: N-terminal GST; dsDNA, one strand shown
# T3 sequence: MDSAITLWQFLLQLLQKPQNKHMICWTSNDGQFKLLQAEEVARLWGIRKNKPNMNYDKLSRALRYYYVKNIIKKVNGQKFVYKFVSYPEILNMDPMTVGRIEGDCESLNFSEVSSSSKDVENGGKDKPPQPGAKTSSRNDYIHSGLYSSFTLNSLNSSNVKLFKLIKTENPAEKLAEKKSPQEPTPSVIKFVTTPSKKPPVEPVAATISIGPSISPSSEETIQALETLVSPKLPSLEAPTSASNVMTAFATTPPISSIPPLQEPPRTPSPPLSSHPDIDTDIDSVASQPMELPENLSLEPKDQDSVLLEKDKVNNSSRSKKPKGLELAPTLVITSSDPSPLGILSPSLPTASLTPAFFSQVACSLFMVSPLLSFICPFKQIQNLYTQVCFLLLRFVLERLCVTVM
# Procedure, shortened: as §1
# ETV2 = target: T4, ETV2 (Homo sapiens, UniProt O00321 1-342); settings: protein: recombinant; tags: N-terminal GST; dsDNA, one strand shown
# T4 sequence: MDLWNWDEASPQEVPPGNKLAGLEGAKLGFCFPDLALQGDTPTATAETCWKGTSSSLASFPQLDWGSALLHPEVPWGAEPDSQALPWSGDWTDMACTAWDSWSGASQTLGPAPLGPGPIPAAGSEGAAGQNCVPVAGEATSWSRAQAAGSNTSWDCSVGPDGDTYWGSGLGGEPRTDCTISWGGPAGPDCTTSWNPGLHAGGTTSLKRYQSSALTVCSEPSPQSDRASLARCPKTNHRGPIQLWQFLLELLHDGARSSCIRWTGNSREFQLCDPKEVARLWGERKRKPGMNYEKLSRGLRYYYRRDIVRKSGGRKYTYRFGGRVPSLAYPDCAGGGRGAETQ
# Procedure, shortened: as §1
# ELF3 = target: T5, ELF3 (Homo sapiens, UniProt P78545 1-371); settings: protein: recombinant; tags: N-terminal GST; dsDNA, one strand shown
# T5 sequence: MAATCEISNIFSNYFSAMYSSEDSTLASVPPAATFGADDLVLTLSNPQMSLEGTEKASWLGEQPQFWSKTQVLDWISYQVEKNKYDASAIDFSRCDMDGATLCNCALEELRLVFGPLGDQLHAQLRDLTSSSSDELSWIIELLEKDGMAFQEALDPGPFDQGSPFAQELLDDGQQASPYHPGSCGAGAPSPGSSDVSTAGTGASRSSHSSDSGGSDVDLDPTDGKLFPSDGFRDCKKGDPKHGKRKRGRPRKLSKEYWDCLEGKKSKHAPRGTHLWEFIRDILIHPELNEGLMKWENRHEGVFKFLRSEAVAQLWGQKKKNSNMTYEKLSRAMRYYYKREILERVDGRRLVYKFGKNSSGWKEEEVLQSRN
# Procedure, shortened: as §1
# CRX = CRX (Homo sapiens, UniProt O43186 1-299); settings: protein: recombinant; tags: N-terminal GST; dsDNA, one strand shown
# Sequence of CRX (O43186 whole entry): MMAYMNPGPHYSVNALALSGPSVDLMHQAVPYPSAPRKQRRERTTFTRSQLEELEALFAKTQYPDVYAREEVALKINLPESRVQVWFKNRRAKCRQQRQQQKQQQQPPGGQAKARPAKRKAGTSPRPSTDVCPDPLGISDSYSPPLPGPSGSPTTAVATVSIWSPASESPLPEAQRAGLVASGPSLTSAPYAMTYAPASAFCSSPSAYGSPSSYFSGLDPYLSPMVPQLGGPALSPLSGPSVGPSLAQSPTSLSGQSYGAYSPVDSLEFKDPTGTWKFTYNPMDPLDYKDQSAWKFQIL
# Procedure, shortened: as §1
# ETV1 = ETV1 (Homo sapiens, UniProt P50549 1-477); settings: protein: recombinant; tags: N-terminal GST; dsDNA, one strand shown
# Sequence of ETV1 (P50549 whole entry): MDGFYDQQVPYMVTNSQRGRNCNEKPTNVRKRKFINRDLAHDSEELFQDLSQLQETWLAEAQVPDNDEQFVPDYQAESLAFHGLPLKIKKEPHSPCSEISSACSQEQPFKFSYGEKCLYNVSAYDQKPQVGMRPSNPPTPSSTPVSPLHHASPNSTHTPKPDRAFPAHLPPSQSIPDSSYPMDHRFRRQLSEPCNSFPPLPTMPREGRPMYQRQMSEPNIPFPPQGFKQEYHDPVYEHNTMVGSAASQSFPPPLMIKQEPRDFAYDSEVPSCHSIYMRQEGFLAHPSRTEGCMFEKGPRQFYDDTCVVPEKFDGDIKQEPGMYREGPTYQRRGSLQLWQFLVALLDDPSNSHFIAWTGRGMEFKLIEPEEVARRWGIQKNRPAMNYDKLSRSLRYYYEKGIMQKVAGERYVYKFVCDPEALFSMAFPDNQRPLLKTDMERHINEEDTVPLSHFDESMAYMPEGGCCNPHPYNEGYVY
# Procedure, shortened: as §1
# ERF = target: T6, ERF (Homo sapiens, UniProt P50548 1-548); settings: protein: recombinant; tags: N-terminal GST; dsDNA, one strand shown
# T6 sequence: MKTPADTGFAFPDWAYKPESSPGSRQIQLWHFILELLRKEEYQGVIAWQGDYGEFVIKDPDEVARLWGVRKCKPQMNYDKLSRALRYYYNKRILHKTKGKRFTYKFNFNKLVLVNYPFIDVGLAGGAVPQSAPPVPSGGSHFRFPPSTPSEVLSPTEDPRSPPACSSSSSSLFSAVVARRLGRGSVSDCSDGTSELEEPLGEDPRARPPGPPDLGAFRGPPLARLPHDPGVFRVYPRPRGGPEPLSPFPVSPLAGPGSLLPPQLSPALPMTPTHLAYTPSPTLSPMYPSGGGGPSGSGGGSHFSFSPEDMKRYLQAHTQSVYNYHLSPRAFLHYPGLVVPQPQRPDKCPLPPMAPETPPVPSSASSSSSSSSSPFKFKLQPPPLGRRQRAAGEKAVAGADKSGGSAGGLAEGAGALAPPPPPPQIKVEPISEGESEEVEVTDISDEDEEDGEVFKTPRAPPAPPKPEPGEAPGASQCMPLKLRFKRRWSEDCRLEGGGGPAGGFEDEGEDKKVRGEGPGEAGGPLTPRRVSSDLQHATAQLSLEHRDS
# Procedure, shortened: as §1
# ETV3L = target: T7, ETV3L (Homo sapiens, UniProt Q6ZN32 1-361); settings: protein: recombinant; tags: N-terminal GST; dsDNA, one strand shown
# T7 sequence: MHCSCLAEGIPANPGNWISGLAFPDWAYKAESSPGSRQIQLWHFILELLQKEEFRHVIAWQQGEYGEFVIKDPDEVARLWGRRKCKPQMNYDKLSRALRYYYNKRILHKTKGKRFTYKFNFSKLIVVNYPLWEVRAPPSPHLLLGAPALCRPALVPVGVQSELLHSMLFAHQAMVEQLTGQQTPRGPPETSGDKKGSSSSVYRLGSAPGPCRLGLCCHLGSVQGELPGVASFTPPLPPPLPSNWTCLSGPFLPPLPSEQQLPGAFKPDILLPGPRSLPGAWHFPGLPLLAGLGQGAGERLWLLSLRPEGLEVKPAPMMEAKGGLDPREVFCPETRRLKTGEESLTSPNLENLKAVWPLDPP
# Procedure, shortened: as §1
# ETS2 = target: T8, ETS2 (Homo sapiens, UniProt P15036 1-469); settings: protein: recombinant; tags: N-terminal GST; dsDNA, one strand shown
# T8 sequence: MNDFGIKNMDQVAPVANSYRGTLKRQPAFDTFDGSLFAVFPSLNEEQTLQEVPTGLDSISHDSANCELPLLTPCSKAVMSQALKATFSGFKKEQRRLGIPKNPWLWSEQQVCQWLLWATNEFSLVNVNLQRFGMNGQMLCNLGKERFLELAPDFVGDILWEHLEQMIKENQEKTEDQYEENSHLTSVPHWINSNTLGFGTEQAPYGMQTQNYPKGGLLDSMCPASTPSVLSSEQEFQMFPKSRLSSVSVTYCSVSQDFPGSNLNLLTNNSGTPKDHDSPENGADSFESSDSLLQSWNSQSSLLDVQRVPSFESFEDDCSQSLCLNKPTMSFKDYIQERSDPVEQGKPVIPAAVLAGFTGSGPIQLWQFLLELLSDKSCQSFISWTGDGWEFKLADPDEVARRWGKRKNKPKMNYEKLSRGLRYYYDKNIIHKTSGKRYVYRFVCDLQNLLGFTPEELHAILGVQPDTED
# Procedure, shortened: as §1
# SPDEF = target: T9, SPDEF (Homo sapiens, UniProt O95238 1-335); settings: protein: recombinant; tags: N-terminal GST; dsDNA, one strand shown
# T9 sequence: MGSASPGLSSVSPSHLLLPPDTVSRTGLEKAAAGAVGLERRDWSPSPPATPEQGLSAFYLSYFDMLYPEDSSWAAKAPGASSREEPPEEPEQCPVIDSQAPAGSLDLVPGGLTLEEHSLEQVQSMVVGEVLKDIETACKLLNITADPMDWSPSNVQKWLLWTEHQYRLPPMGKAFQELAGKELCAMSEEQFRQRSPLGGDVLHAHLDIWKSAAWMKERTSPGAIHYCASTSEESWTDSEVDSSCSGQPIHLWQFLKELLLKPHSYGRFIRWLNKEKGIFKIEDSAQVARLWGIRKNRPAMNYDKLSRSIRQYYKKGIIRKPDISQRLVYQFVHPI
# Procedure, shortened: as §1
# ETV7 = target: T10, ETV7 (Homo sapiens, UniProt Q9Y603 1-341); settings: protein: recombinant; tags: N-terminal GST; dsDNA, one strand shown
# T10 sequence: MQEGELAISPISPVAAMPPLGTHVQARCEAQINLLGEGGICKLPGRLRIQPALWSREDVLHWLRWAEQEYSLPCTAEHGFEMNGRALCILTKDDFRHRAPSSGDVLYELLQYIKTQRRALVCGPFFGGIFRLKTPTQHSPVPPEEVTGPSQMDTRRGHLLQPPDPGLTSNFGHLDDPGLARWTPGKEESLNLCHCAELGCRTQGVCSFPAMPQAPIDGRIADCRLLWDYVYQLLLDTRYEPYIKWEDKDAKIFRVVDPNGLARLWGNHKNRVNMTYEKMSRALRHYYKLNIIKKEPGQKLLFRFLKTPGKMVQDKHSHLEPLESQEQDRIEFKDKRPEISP
# Procedure, shortened: as §1
# ELF5 = target: T11, ELF5 (Homo sapiens, UniProt Q9UKW6-2 1-255); settings: protein: recombinant; tags: N-terminal GST; dsDNA, one strand shown
# T11 sequence: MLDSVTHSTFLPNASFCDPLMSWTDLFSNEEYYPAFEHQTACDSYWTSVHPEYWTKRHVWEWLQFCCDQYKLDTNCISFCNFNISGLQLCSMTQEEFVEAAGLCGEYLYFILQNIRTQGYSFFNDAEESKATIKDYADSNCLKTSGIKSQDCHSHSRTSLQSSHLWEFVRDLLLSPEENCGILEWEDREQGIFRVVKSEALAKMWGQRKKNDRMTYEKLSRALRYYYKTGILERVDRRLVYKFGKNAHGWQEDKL
# Procedure, shortened: as §1
# ETV3 = target: T12, ETV3 (Homo sapiens, UniProt P41162-2 1-143); settings: protein: recombinant; tags: N-terminal GST; dsDNA, one strand shown
# T12 sequence: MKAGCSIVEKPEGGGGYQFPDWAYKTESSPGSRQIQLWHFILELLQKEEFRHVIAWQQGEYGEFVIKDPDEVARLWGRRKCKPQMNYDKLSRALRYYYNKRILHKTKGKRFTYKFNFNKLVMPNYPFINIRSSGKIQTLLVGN
# Procedure, shortened: as §1
# ETV6 = ETV6 (Homo sapiens, UniProt P41212 1-452); settings: protein: recombinant; tags: N-terminal GST; dsDNA, one strand shown
# Sequence of ETV6 (P41212 whole entry): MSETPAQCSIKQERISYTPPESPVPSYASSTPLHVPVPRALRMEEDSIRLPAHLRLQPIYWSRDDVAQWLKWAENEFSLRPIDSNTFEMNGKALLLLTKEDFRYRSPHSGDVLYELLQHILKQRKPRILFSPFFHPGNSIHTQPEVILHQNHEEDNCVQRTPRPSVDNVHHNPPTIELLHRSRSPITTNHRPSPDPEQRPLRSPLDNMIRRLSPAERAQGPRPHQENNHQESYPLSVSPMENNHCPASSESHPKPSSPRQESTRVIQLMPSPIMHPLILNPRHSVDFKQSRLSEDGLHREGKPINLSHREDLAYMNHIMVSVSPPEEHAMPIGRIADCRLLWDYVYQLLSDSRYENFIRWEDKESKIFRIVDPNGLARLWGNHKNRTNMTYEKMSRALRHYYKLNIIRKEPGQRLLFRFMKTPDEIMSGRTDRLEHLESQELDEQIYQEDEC
# Procedure, shortened: as §1
sequence,measurement,setting,value
ATTTTT,binding signal,FEV,"1.15 fold enrichment (6-mer frequency, TF over GST control)"
same,binding signal,ETV5,"1.21 fold enrichment (6-mer frequency, TF over GST control)"
same,binding signal,HSF1,"1.31 fold enrichment (6-mer frequency, TF over GST control)"
same,binding signal,SPIC,"1.1 fold enrichment (6-mer frequency, TF over GST control)"
same,binding signal,ELF4,"1.19 fold enrichment (6-mer frequency, TF over GST control)"
same,binding signal,ELK4,"1.31 fold enrichment (6-mer frequency, TF over GST control)"
same,binding signal,ETV2,"1.29 fold enrichment (6-mer frequency, TF over GST control)"
same,binding signal,ELF3,"1.2 fold enrichment (6-mer frequency, TF over GST control)"
same,binding signal,CRX,"1.28 fold enrichment (6-mer frequency, TF over GST control)"
same,binding signal,ETV1,"1.28 fold enrichment (6-mer frequency, TF over GST control)"
same,binding signal,ERF,"1.21 fold enrichment (6-mer frequency, TF over GST control)"
same,binding signal,ETV3L,"1.2 fold enrichment (6-mer frequency, TF over GST control)"
same,binding signal,ETS2,"1.1 fold enrichment (6-mer frequency, TF over GST control)"
same,binding signal,SPDEF,"1.15 fold enrichment (6-mer frequency, TF over GST control)"
same,binding signal,ETV7,"1.19 fold enrichment (6-mer frequency, TF over GST control)"
same,binding signal,ELF5,"1.16 fold enrichment (6-mer frequency, TF over GST control)"
same,binding signal,ETV3,"1.17 fold enrichment (6-mer frequency, TF over GST control)"
same,binding signal,ETV6,"1.17 fold enrichment (6-mer frequency, TF over GST control)"
